Measured values as given in the supplement of paper PMC7411054.
Counter-ions that a name gives are not always drawn.

Assays:
Test in all cases: lowest phenotypically active concentration; higher = less potent
Settings in all cases: treatment time: 24 h
A549-TP53BP1-CLTA = tested on: A549-TP53BP1-CLTA
Method in brief: (§1)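 Phenotypic activity depended on meeting both a deviation and a reproducibility criterion. The fifteen gene-edited A549, HepG2 and WPMY1 reporter lines were treated at 0.3, 1, 3 or 9 µM for 24 h, four wells each, then imaged live with features normalised to solvent control wells. Deviation required ≥3 of 4 wells past the 95th percentile of control Euclidean distances, and reproducibility a median replicate Pearson correlation above the 95th percentile of non-replicates.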

A549-TUBA1B-RELA = tested on: A549-TUBA1B-RELA
Method in brief: as §1

HepG2-ACTB-RAB5A = tested on: HepG2-ACTB-RAB5A
Method in brief: as §1

HepG2-CANX-COX4 = tested on: HepG2-CANX-COX4
Method in brief: as §1

HepG2-GM130-SQSTM1 = tested on: HepG2-GM130-SQSTM1
Method in brief: as §1

WPMY1-ACTB-RAB5A = tested on: WPMY1-ACTB-RAB5A
Method in brief: as §1

WPMY1-CANX-COX4 = tested on: WPMY1-CANX-COX4
Method in brief: as §1

WPMY1-TP53BP1-CLTA = tested on: WPMY1-TP53BP1-CLTA
Method in brief: as §1

WPMY1-TUBA1B-RELA = tested on: WPMY1-TUBA1B-RELA
Method in brief: as §1

WPMY1-GM130-SQSTM1 = tested on: WPMY1-GM130-SQSTM1
Method in brief: as §1

SMILES	lowest phenotypically active concentration (A549-TP53BP1-CLTA)	lowest phenotypically active concentration (A549-TUBA1B-RELA)	lowest phenotypically active concentration (HepG2-ACTB-RAB5A)	lowest phenotypically active concentration (HepG2-CANX-COX4)	lowest phenotypically active concentration (HepG2-GM130-SQSTM1)	lowest phenotypically active concentration (WPMY1-ACTB-RAB5A)	lowest phenotypically active concentration (WPMY1-CANX-COX4)	lowest phenotypically active concentration (WPMY1-TP53BP1-CLTA)	lowest phenotypically active concentration (WPMY1-TUBA1B-RELA)	lowest phenotypically active concentration (WPMY1-GM130-SQSTM1)
Cc1cc2c(F)c(Oc3ncnn4cc(OC[C@@H](C)O)c(C)c34)ccc2[nH]1 [brivanib]	9 µM	9 µM	9 µM	9 µM	9 µM	3 µM	9 µM	3 µM	9 µM	–
CNc1nc(-c2ccc3c(N)n[nH]c3c2)cc(N2C[C@@H](C(=O)NC3CCCCC3)CC[C@H]2C)n1	3 µM	3 µM	–	3 µM	3 µM	1 µM	1 µM	≤ 0.3 µM	1 µM	≤ 0.3 µM
Cc1ccc(-n2nc(C(C)(C)C)cc2NC(=O)Nc2ccc(OCCN3CCOCC3)c3ccccc23)cc1	9 µM	3 µM	1 µM	3 µM	3 µM	3 µM	1 µM	9 µM	1 µM	1 µM
Nc1nc(S)c2[nH]cnc2n1 [thioguanine]	9 µM	9 µM	9 µM	1 µM	1 µM	1 µM	1 µM	9 µM	9 µM	1 µM
CC(C)(C)c1cc(NC(=O)Nc2ccc(-c3cn4c(n3)sc3cc(OCCN5CCOCC5)ccc34)cc2)no1 [quizartinib]	3 µM	3 µM	9 µM	–	3 µM	3 µM	1 µM	9 µM	3 µM	9 µM
COc1cc(C(=O)NC2CCN(C)CC2)c(F)cc1Nc1ncc2c(n1)N(C1CCCC1)CC(F)(F)C(=O)N2C [TAK 960 hydrochloride]	≤ 0.3 µM	≤ 0.3 µM	≤ 0.3 µM	≤ 0.3 µM	≤ 0.3 µM	≤ 0.3 µM	1 µM	≤ 0.3 µM	≤ 0.3 µM	≤ 0.3 µM
CCCCNNC(=O)c1ccc(Br)cc1	3 µM	3 µM	1 µM	1 µM	1 µM	–	9 µM	9 µM	9 µM	3 µM
COc1cc2c(N3CCN(C(=O)Nc4ccc(OC(C)C)cc4)CC3)ncnc2cc1OCCCN1CCCCC1 [tandutinib]	9 µM	9 µM	9 µM	9 µM	9 µM	9 µM	9 µM	–	9 µM	9 µM
COc1cc2nc(N3CCN(C(=O)C4COc5ccccc5O4)CC3)nc(N)c2cc1OC (centres undefined) [doxazosin]	9 µM	3 µM	9 µM	–	9 µM	9 µM	9 µM	9 µM	–	≤ 0.3 µM
Cc1ccc2nc(NCCN)c3ncc(C)n3c2c1	3 µM	3 µM	3 µM	3 µM	3 µM	3 µM	3 µM	3 µM	3 µM	3 µM
O=C(O)[C@]1(Cc2cccc(Nc3nccs3)n2)CC[C@@H](Oc2cccc(Cl)c2F)CC1	1 µM	1 µM	≤ 0.3 µM	1 µM	≤ 0.3 µM	≤ 0.3 µM	1 µM	≤ 0.3 µM	≤ 0.3 µM	–
CN1CCCC(n2nc(Cc3ccc(Cl)cc3)c3ccccc3c2=O)CC1 (centres undefined) [azelastine]	9 µM	3 µM	9 µM	–	9 µM	9 µM	9 µM	9 µM	9 µM	9 µM
CC(C)(C)c1nc(-c2cccc(NS(=O)(=O)c3c(F)cccc3F)c2F)c(-c2ccnc(N)n2)s1 [dabrafenib]	≤ 0.3 µM	≤ 0.3 µM	3 µM	≤ 0.3 µM	≤ 0.3 µM	1 µM	1 µM	–	1 µM	–
CNC(=O)c1cc(Oc2ccc(NC(=O)Nc3ccc(Cl)c(C(F)(F)F)c3)cc2)ccn1 [sorafenib]	≤ 0.3 µM	9 µM	9 µM	3 µM	3 µM	≤ 0.3 µM	3 µM	–	9 µM	1 µM
O=C1N=C(NCc2cccs2)S/C1=C\c1ccc2ncccc2c1	3 µM	3 µM	–	3 µM	9 µM	3 µM	3 µM	3 µM	3 µM	1 µM
N=C(N)c1ccc(OCCCCCOc2ccc(C(=N)N)cc2)cc1 [pentamidine]	3 µM	1 µM	9 µM	9 µM	–	–	–	–	–	9 µM
C=CC(=O)N1CCC[C@@H](n2nc(-c3cccc(C(=O)Nc4ccc(C(C)C)c(C)c4)c3)c3c(N)ncnc32)C1	3 µM	1 µM	1 µM	1 µM	1 µM	1 µM	3 µM	9 µM	3 µM	3 µM
CC[C@H](CO)Nc1nc(NCc2ccccc2)c2ncn(C(C)C)c2n1 [Roscovitine]	9 µM	≤ 0.3 µM	9 µM	3 µM	9 µM	9 µM	9 µM	9 µM	9 µM	–
O=C(Nc1cccnc1)N1CCC(Cc2cccc(Oc3ccc(C(F)(F)F)cn3)c2)CC1	9 µM	9 µM	9 µM	–	–	–	–	–	–	9 µM

SMILES	lowest phenotypically active concentration (A549-TP53BP1-CLTA)	lowest phenotypically active concentration (A549-TUBA1B-RELA)	lowest phenotypically active concentration (HepG2-ACTB-RAB5A)	lowest phenotypically active concentration (HepG2-CANX-COX4)	lowest phenotypically active concentration (HepG2-GM130-SQSTM1)	lowest phenotypically active concentration (WPMY1-ACTB-RAB5A)	lowest phenotypically active concentration (WPMY1-CANX-COX4)	lowest phenotypically active concentration (WPMY1-TP53BP1-CLTA)	lowest phenotypically active concentration (WPMY1-TUBA1B-RELA)	lowest phenotypically active concentration (WPMY1-GM130-SQSTM1)
CC[C@]12CCCN3CCc4c(n(c5ccccc45)C(=O)C1)[C@@H]32 [Eburnamonine (-)]	9 µM	9 µM	9 µM	–	–	9 µM	9 µM	3 µM	9 µM	–
CN(C)CCCN1c2ccccc2Sc2ccc(Cl)cc21 [chlorpromazine]	9 µM	3 µM	–	9 µM	9 µM	9 µM	9 µM	9 µM	9 µM	–
CN1CCN([C@H]2CC[C@H](n3cc(-c4ccc(Oc5ccccc5)cc4)c4c(N)ncnc43)CC2)CC1	≤ 0.3 µM	≤ 0.3 µM	≤ 0.3 µM	1 µM	≤ 0.3 µM	≤ 0.3 µM	–	1 µM	≤ 0.3 µM	≤ 0.3 µM
N#CC[C@@H](C1CCCC1)n1cc(-c2ncnc3[nH]ccc23)cn1 [ruxolitinib-(S)]	9 µM	9 µM	–	9 µM	9 µM	9 µM	9 µM	–	3 µM	–
O=C1NCCN1CCN1CCC(c2cn(-c3ccc(F)cc3)c3ccc(Cl)cc23)CC1 [sertindole]	9 µM	3 µM	9 µM	9 µM	3 µM	9 µM	3 µM	9 µM	3 µM	9 µM
O=C1/C(=C\c2ccncc2)CCC/C1=C\c1ccncc1	–	–	9 µM	3 µM	1 µM	3 µM	3 µM	9 µM	3 µM	3 µM
O=C(Nc1ccccc1)c1cc([N+](=O)[O-])ccc1Cl	–	3 µM	9 µM	–	–	–	9 µM	–	–	–
CC/C(=C(/c1ccccc1)c1ccc(OCCN(C)C)cc1)c1ccccc1 [tamoxifen]	–	3 µM	9 µM	–	9 µM	9 µM	9 µM	9 µM	9 µM	9 µM
Cc1cc2c(F)c(Oc3ncnn4cc(OC[C@@H](C)OC(=O)[C@H](C)N)c(C)c34)ccc2[nH]1 [brivanib-alaninate]	9 µM	–	9 µM	3 µM	9 µM	3 µM	3 µM	3 µM	3 µM	3 µM
CCCOc1ccc(CCc2nc3cc(-c4c(C)noc4C)ccc3n2CCN2CCOCC2)cc1	–	–	9 µM	9 µM	–	–	–	–	–	–
COc1ccc(-c2cc(=O)c3c(O)cc(O)cc3o2)cc1O [Diosmetin]	–	9 µM	–	–	–	–	9 µM	9 µM	9 µM	–
Nc1nccc(-c2ccc3noc(-c4ccc(Cl)cc4)c3c2)n1 [PIM-1 Inhibitor 2]	9 µM	–	–	–	–	9 µM	9 µM	9 µM	9 µM	9 µM
C=C1C(=O)O[C@@H]2C=C(C)CCC=C(C)CC[C@@H]12 [Costunolide]	–	–	9 µM	9 µM	3 µM	9 µM	–	9 µM	9 µM	9 µM
CN(C)c1ccc(/C=C2\C(=O)Nc3ccccc32)cc1	3 µM	9 µM	–	–	9 µM	9 µM	3 µM	9 µM	–	3 µM
C[C@@H]1C[C@H]2[C@@H]3CCC4=CC(=O)C=C[C@]4(C)[C@@]3(Cl)[C@@H](O)C[C@]2(C)[C@@]1(OC(=O)c1ccco1)C(=O)CCl [mometasone furoate]	≤ 0.3 µM	≤ 0.3 µM	–	–	–	–	–	–	–	3 µM
C/C(=N/NC(=N)N)c1ccc(NC(=O)Nc2ccc(/C(C)=N/NC(=N)N)cc2)cc1	–	3 µM	3 µM	9 µM	3 µM	3 µM	3 µM	–	–	9 µM
C[C@@H](Nc1ncnc2[nH]c(-c3ccc(O)cc3)cc12)c1ccccc1 [PKI 166 hydrochloride]	3 µM	3 µM	–	9 µM	–	9 µM	3 µM	3 µM	9 µM	3 µM
Cc1cccc(C)c1OCC(=O)N[C@@H](Cc1ccccc1)[C@@H](O)C[C@H](Cc1ccccc1)NC(=O)[C@H](C(C)C)N1CCCNC1=O [lopinavir]	–	–	9 µM	–	–	–	9 µM	–	–	–
CCc1cncnc1N1CCN(Cc2nc3cc(C(F)(F)F)ccc3[nH]2)CC1	–	–	9 µM	9 µM	9 µM	–	–	–	9 µM	–
